Laboratory results reported in article PMC5836133, “The intracellular immune receptor Rx1 regulates the DNA-binding activity of a Golden2-like transcription factor”.
The full ranking holds about 16,000 sequences; the median of “e-score” is about -0.044, and the highest 2% start at about 0.38. This excerpt belongs to a sample that is enriched for the highest values.

Biological target: T1, GST-NbGlk1(82-244) (Nicotiana benthamiana)
T1 chain: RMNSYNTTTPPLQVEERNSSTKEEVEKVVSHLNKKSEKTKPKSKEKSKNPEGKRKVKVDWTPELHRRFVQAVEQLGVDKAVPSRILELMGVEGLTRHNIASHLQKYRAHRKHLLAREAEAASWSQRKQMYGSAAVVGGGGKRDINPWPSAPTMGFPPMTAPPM
Assay: protein-binding microarray; NbGlk1 is a Golden2-like transcription factor of Nicotiana benthamiana; high values mean tight binding
Conditions: protein: recombinant; tags: GST (pTH6838); dsDNA, one strand shown

Sequence | binding signal [E-score]
CAAATTAC | 0.275 ± 0.0131
ATTGCGGG | 0.26 ± 0.0952
ATGAAATC | 0.4523 ± 0.00241
ACAAGATA | 0.322 ± 0.00757
AATCCACA | 0.419 ± 0.00571
AAGCAAAT | 0.207 ± 0.0438
ATATAATC | 0.297 ± 0.00596
ATTTAAGA | 0.236 ± 0.0208
ATTTGTAG | 0.21 ± 0.125
ATCATATC | 0.329 ± 0.0297
ATTCGCGA | 0.318 ± 0.058
AATAGAAT | 0.2556 ± 0.00204
AATCAATT | 0.213 ± 0.116
ATCCACTA | 0.247 ± 0.0967
AGATATGC | 0.415 ± 0.012
AATTCCCG | 0.27 ± 0.108
AAGATCGC | 0.398 ± 0.00727
ATGGATTG | 0.21 ± 0.0605
AGATTCCC | 0.493 ± 0.00512
ATCTCTAC | 0.297 ± 0.0234
ATCTTGGG | 0.216 ± 0.0663
ATCGAGAT | 0.327 ± 0.0101
CAATCCTC | 0.269 ± 0.0948
ATAATCTG | 0.356 ± 0.0112
ATTCGCAG | 0.292 ± 0.0538
AATCTCGG | 0.429 ± 0.00874

Sequence | binding signal [E-score]
CAATCCAG | 0.291 ± 0.00762
ATCTGGAC | 0.346 ± 0.0997
AAATCGGG | 0.354 ± 0.0193
AAATATTA | 0.313 ± 0.0186
AATCTCAT | 0.4204 ± 0.00133
AATCTTAG | 0.393 ± 0.0231
ATGGTAAT | 0.305 ± 0.00923
CAAGATTA | 0.314 ± 0.00322
AATTCTGT | 0.223 ± 0.0117
AGATTGCT | 0.426 ± 0.00629
AAGATACG | 0.319 ± 0.0229
AAATTTCG | 0.332 ± 0.0714
AAGAATCT | 0.449 ± 0.0147
ATTTGCGA | 0.294 ± 0.051
CAATCCTG | 0.3281 ± 0.00274
CAAATCAG | 0.268 ± 0.0183
ATCACGAT | 0.29 ± 0.0315
AAAAGATC | 0.301 ± 0.0113
ATTATATA | 0.215 ± 0.115
ATTTTGCG | 0.293 ± 0.0239
ATCCACCC | 0.255 ± 0.0461
ATAGTAGA | 0.201 ± 0.11
ATTTGTAC | 0.228 ± 0.0254
ATAAAATC | 0.409 ± 0.00541
AACGATTC | 0.214 ± 0.0649
ATCTCGTG | 0.357 ± 0.0779

Sequence | binding signal [E-score]
AACGGATT | 0.392 ± 0.0181
AAGATTGT | 0.297 ± 0.0412
ATCTGGTA | 0.238 ± 0.087
AATCTGAT | 0.414 ± 0.0225
AGATCCGA | 0.307 ± 0.0187
CAAGATTC | 0.406 ± 0.00476
ACCGGATC | 0.21 ± 0.0564
AATCAGAA | 0.333 ± 0.0384
CAATCTTA | 0.304 ± 0.0126
ATGGCAAT | 0.237 ± 0.0667
AATCCCTC | 0.293 ± 0.0225
AGAATAAT | 0.206 ± 0.0577
AAGAGATC | 0.377 ± 0.0169
AGATATAT | 0.316 ± 0.0185
AAGAGATT | 0.4 ± 0.035
ATATTTCC | 0.369 ± 0.00928
ATCCCACA | 0.234 ± 0.0752
ATTATCTA | 0.201 ± 0.0162
AAGGGATT | 0.3179 ± 0.00237
CAAATCAC | 0.272 ± 0.0674
CAAATCCG | 0.389 ± 0.00882
ATTCTAAA | 0.221 ± 0.0153
ATTCGAAA | 0.208 ± 0.0296
ATTCCCTA | 0.3669 ± 0.00312
ATCAGCGA | 0.229 ± 0.0488
AATATCTC | 0.391 ± 0.0345

Sequence | binding signal [E-score]
ATTCCCCG | 0.32 ± 0.0628
AGTAAAAT | 0.292 ± 0.0131
AAGAGATA | 0.309 ± 0.0135
AGGCAAAT | 0.238 ± 0.00762
CAAAATCA | 0.314 ± 0.00439
AAGGATAT | 0.387 ± 0.00749
ATCGCGCA | 0.358 ± 0.0372
AGATTTGC | 0.4695 ± 0.00449
ATCCAGCC | 0.215 ± 0.0455
ATCCAGGA | 0.328 ± 0.0422
AATATCAT | 0.282 ± 0.0333
AGAATCAT | 0.359 ± 0.0327
AAATCATG | 0.332 ± 0.0128
ATTACGTG | 0.343 ± 0.0114
AAATATCA | 0.367 ± 0.0296
ATTTGCAA | 0.304 ± 0.00257
CAATCTAC | 0.341 ± 0.0196
ATCCTAAC | 0.254 ± 0.069
ATAGATCC | 0.21 ± 0.00109
AAAGATAT | 0.342 ± 0.0309
AGATAGAT | 0.267 ± 0.0623
ACAGAATC | 0.45398 ± 0.00026
AGTATCCG | 0.328 ± 0.0412
ACGAGATC | 0.41 ± 0.00651
AATGATTC | 0.22 ± 0.0193
ACGAAGAT | 0.31 ± 0.00598

Sequence | binding signal [E-score]
AATCCAGC | 0.364 ± 0.00724
CAATCAGG | 0.294 ± 0.0424
AATTGGAT | 0.2 ± 0.0585
ATATTCCC | 0.393 ± 0.0225
AGTAATCG | 0.296 ± 0.00931
AACCGGAT | 0.233 ± 0.0852
AAGATTCG | 0.41 ± 0.0145
AATCAGAT | 0.341 ± 0.0502
AATCTCTG | 0.3738 ± 0.00333
ATCACATA | 0.212 ± 0.0312
AGAATCCA | 0.456 ± 0.0261
ACGATTAC | 0.407 ± 0.0433
AATCCTAG | 0.388 ± 0.0422
AATTACGT | 0.26 ± 0.0756
ATTTTCTC | 0.316 ± 0.054
ATATATAC | 0.227 ± 0.00145
ATATGCAT | 0.219 ± 0.0814
ATCTCCTC | 0.296 ± 0.0162
ATGCAAAT | 0.299 ± 0.0135
AATCCGTA | 0.337 ± 0.0439
AATTCTGC | 0.204 ± 0.0116
AGGCAATC | 0.417 ± 0.0072
ATCTGTTC | 0.214 ± 0.0509
ACCAATAT | 0.204 ± 0.0315
AGGAAGAT | 0.276 ± 0.00329
CACGGATA | 0.231 ± 0.0138

Sequence | binding signal [E-score]
ATAAAGAT | 0.279 ± 0.0792
ATCCAATC | 0.254 ± 0.066
AAATCGTG | 0.365 ± 0.0286
AAATCTTA | 0.44 ± 0.0386
AGGAGAAT | 0.267 ± 0.0583
ATTCTCTA | 0.306 ± 0.094
AGATTCTA | 0.4515 ± 0.00133
CACCGATA | 0.256 ± 0.0751
ATATCTAC | 0.392 ± 0.0225
AGGAGGAT | 0.244 ± 0.0559
ATTATCCG | 0.279 ± 0.01
ATTCTCGC | 0.232 ± 0.00302
ATCCTAGA | 0.263 ± 0.0827
ATCCCGAT | 0.294 ± 0.0618
ATTTCCTA | 0.358 ± 0.0333
ATCGCGGC | 0.208 ± 0.0886
ACGGATTC | 0.405 ± 0.00859
AATCTTCC | 0.361 ± 0.0433
AATCAAAT | 0.297 ± 0.0152
ATCGCCAC | 0.22 ± 0.062
AATCCATT | 0.38 ± 0.039
AGATCCAG | 0.261 ± 0.0749
AATTCCCC | 0.225 ± 0.0402
ATAATCTA | 0.334 ± 0.0306
CAATCTAA | 0.351 ± 0.0122
ATCCCCAT | 0.277 ± 0.00736

Sequence | binding signal [E-score]
ATCCTGAG | 0.23 ± 0.00887
AAATTCTC | 0.283 ± 0.0053
CAGATTTA | 0.276 ± 0.0107
AGATCGTA | 0.283 ± 0.0295
ATGATATG | 0.251 ± 0.0218
ATAGATAT | 0.394 ± 0.0151
ATATGAGA | 0.231 ± 0.0943
AAGATCGT | 0.291 ± 0.0157
ATTTCAAA | 0.231 ± 0.179
ATCTGTTA | 0.295 ± 0.102
AATCCAAA | 0.4128 ± 0.00044
AATCTATG | 0.38 ± 0.0331
ATTCTGCG | 0.217 ± 0.0166
ATTACACG | 0.268 ± 0.0173
AATCACAT | 0.265 ± 0.0229
ATATCACC | 0.277 ± 0.0211
AAAATCGG | 0.363 ± 0.0144
CAGATCGG | 0.215 ± 0.0844
ATAACGCA | 0.2 ± 0.0382
ACTAAGAT | 0.231 ± 0.0287
AATCAACT | 0.274 ± 0.00959
AATATCCT | 0.389 ± 0.005
